Consider 38 molecules from PubChem BioAssay (NCI).

About 83,000 compounds went through this panel and 20% of them were active in at least one assay; those are over-represented in the sample as a whole.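 Growth was measured after 48 h exposure to one concentration of compound in 96-well plates. Values under 10 count as active.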 The source made the active and inactive calls.

The test system of one test is RPMI-8226 leukemia. Kind of test: NCI-60 one-dose screen, 48 h (100 = growth as untreated, 0 = no growth, -100 = all killed). Conditions: 10 µM unless noted.
Turning to `N#C/C(=C\c1ccc(-c2ccccc2)o1)c1nc(-c2ccco2)cs1`, the growth is 49.6% (inactive).

`C=C1C(=O)O[C@H]2[C@H]1CC/C(COC(=O)NCc1c[nH]c3ccccc13)=C\CC[C@@]1(C)O[C@@H]21`: the growth is 4.57% (active).

For the molecule `Cn1cc(-c2csc(-c3cn(CCN)c4ccccc34)n2)c2cccnc21`, the growth is 51.1% (inactive).

With `C=C(C)[C@@H]1CC[C@]2(C)[C@H](CC[C@@H]3[C@H]4[C@H]5OC[C@@]4(CCC5(C)C)CC[C@]32C)[C@@]1(C)CCCN`, the growth was 1.46% (active).

With `CC[C@]12C=CCN3CC[C@@]4(c5cc([C@H]6CCC(=O)N6)c(OC)cc5N(C)[C@H]4[C@@](O)(C(=O)OC)[C@@H]1OC(C)=O)[C@@H]32`, the growth was 114% [2.5 µM] (inactive).

`COc1cc2c(cc1-c1c(C)noc1C)ncc1nc(C3CCCCC3)n([C@@H](C)COC(F)F)c12`: the growth was 13.3% (inactive).

Regarding `COc1ccc(/C=C(\C#N)c2cc3ccccc3n2S(C)(=O)=O)cc1`, the growth is 79.1% (inactive).

Turning to `CCc1cccc(CC)c1NC(=O)c1sc2nc3c(cc2c1N)CCCC3`, the growth is 85.8% (inactive).

Turning to `O=C1CCC/C=C\C[C@H]2C=C(Cl)C(=O)/C2=C/C[C@H](CCCCC(F)(F)F)OC(=O)CCC/C=C\C[C@H]2C=C(Cl)C(=O)/C2=C/C[C@H](CCCCC(F)(F)F)O1`, the growth is -14.9% [7.5 µM] (active).

As to `COc1cc(-c2cc3ncccc3c3nc(N)c4cccnc4c23)cc(OC)c1OC`, the growth was 23.2% (inactive).

On to `COC(=O)[C@]12CC[C@@H](C)[C@H](C)[C@@H]1C1=CC[C@@H]3[C@@]4(C)C[C@@H](OC(C)=O)[C@H](O)[C@@](C)(CO)[C@@H]4[C@H](O)C[C@@]3(C)[C@]1(C)CC2`, for which the growth was -29.4% (active).

As to `Cc1ccc(N(CC(=O)Nc2ccc(S(=O)(=O)NC3CCN(C)CC3)cc2)S(=O)(=O)c2ccc(Cl)cc2)cc1`, the growth is 65.6% (inactive).

In the case of `N#CC1=C(N)Oc2ccc3ccccc3c2C1c1ccccc1` (centres undefined), the growth is 21.8% (inactive).

In the case of `COc1ccc(C(=O)/C=C/c2cc(-c3cc(OC)c(OC)c(OC)c3)n[nH]2)cc1OC`, the growth was -36% (active).

Consider `Cn1c(/C(C#N)=C/c2ccc3ccccc3c2)cc2ccccc21`, for which the growth was 5.55% (active).

Regarding `CCN(CC)c1ccc(/C=C/c2cc(C)c3ccccc3n2)cc1`, the growth was 65.6% (inactive).

The test system of another test is OVCAR-8 ovarian. Described as above. Particulars: 10 µM unless noted.
As for `COc1cccc(-c2nn(-c3ccccc3)cc2-c2ccnc(NCCCN)c2)c1`, the growth was 62% (inactive).

`Cn1cnc2c1c(=O)n(CCC(=O)Nc1ccc(F)cc1)c(=O)n2C`: the growth is 102% (inactive).

`C=C(C)[C@@H]1CC[C@]2(C=O)CC[C@]3(C)[C@H](CC[C@@H]4[C@@]5(C)C/C(=C/c6cccnc6)C(=O)C(C)(C)[C@@H]5CC[C@]43C)[C@@H]12`: the growth is 63.5% (inactive).

`CN(C)c1cccc2[nH]c(-c3[nH]ncc3Nc3ccnc(N)n3)nc12`: the growth was -22.7% (active).

On to `O=Cc1nc2ccccc2[nH]1`, for which the growth is 100% (inactive).

As for `COc1cc2nc(Cl)nc(Nc3cccc(C(=O)/C=C/c4ccc(Br)cc4)c3)c2cc1OC`, the growth is 84.7% (inactive).

`CC[C@H](CC[C@@H](C)[C@H]1CC[C@H]2[C@@H]3/C(=C/c4cccnc4)C(=O)C4=CC(=O)CC[C@]4(C)[C@H]3CC[C@]12C)C(C)C`: the growth was 64.5% (inactive).

Take `C=C(C)[C@@H]1CC[C@]2(c3nnc(-c4ccncc4)o3)CC[C@]3(C)[C@H](CC[C@@H]4[C@@]5(C)CCC(=O)NC(C)(C)[C@@H]5CC[C@]43C)[C@@H]12`: the growth was 92.6% (inactive).

Take `COc1cc(NC(C)CN(CC(C)C)C(C)C)c2ncccc2c1` (centres undefined): the growth is 90.1% (inactive).

Take `Nc1c2c(nc3ccc(Cl)cc13)CC(c1ccccc1)CC2=O` (centres undefined): the growth was 72.1% (inactive).

With `COC(=O)[C@]12CC[C@@H](C)[C@H](C)[C@@H]1C1=CC[C@@H]3[C@@]4(C)C[C@@H](O)[C@H](O)[C@@](C)(CO)C4=CC[C@@]3(C)[C@]1(C)CC2`, the growth was -22.9% (active).

Turning to `CCC1C(=O)COC1=O` (centres undefined), the growth is 96.6% (inactive).

In the case of `C=C(C)[C@@H]1CC[C@]2(C)[C@H](CC=C3[C@@H]4CC(C)(C)CC[C@]4(C(=O)OC)CC[C@]32C)[C@@]1(C)CC/C(N)=N/O`, the growth was 38.4% (inactive).

As to `O=C(/C=C/c1cccc2ccccc12)Nc1ncc(Cc2ccccc2)s1`, the growth is 29% (inactive).

On to `N#Cc1c(-c2ccc(O)cc2)c2c(N)nn(-c3ccccc3)c2[nH]c1=O`, for which the growth is 105% (inactive).

As for `COc1ccc(-c2c(-c3nc4ccc(N5CCOCC5)cc4[nH]3)[nH]c(C)c2C(C)=O)cc1`, the growth was 50.5% (inactive).

On to `c1ccc(-c2nc(Nc3ccc(-c4nc5ccccc5[nH]4)cc3)nc(N3CCOCC3)n2)cc1`, for which the growth was -50.4% (active).

For `Cc1cc2nc3c4cc(Cl)ccc4n(CCN(C)C)c3nc2cc1C`, the growth is 19.1% (inactive).

In the case of `Cc1cc(N2CCOCC2)nc(N(CCCNc2ccnc3cc(Cl)ccc23)Cc2ccco2)n1`, the growth is 46.3% (inactive).

Regarding `Cc1cc(N(CCNc2ccnc3cc(Cl)ccc23)Cc2ccco2)nc(Cl)n1`, the growth was -26.6% (active).

As for `COc1ccc(/C=C/C(=O)NCCO)cc1`, the growth is 96.4% (inactive).

Regarding `O=C1NC(c2ccc(Cl)c(Cl)c2)=C/C1=C\c1ccccc1`, the growth was 74.4% (inactive).

As to `N#C/C(=C\c1ccc(-c2ccccc2)o1)c1nc(-c2ccco2)cs1`, the growth is 96.9% (inactive).

As for `C=C1C(=O)O[C@H]2[C@H]1CC/C(COC(=O)NCc1c[nH]c3ccccc13)=C\CC[C@@]1(C)O[C@@H]21`, the growth is 39.4% (inactive).

Consider `Cn1cc(-c2csc(-c3cn(CCN)c4ccccc34)n2)c2cccnc21`, for which the growth was 40.8% (inactive).

In the case of `C=C(C)[C@@H]1CC[C@]2(C)[C@H](CC[C@@H]3[C@H]4[C@H]5OC[C@@]4(CCC5(C)C)CC[C@]32C)[C@@]1(C)CCCN`, the growth is 57.8% (inactive).

Take `CC[C@]12C=CCN3CC[C@@]4(c5cc([C@H]6CCC(=O)N6)c(OC)cc5N(C)[C@H]4[C@@](O)(C(=O)OC)[C@@H]1OC(C)=O)[C@@H]32`: the growth is 103% [2.5 µM] (inactive).

For the molecule `COc1cc2c(cc1-c1c(C)noc1C)ncc1nc(C3CCCCC3)n([C@@H](C)COC(F)F)c12`, the growth is 39.1% (inactive).

In the case of `COc1ccc(/C=C(\C#N)c2cc3ccccc3n2S(C)(=O)=O)cc1`, the growth is 95.9% (inactive).

Take `CCc1cccc(CC)c1NC(=O)c1sc2nc3c(cc2c1N)CCCC3`: the growth is 84.7% (inactive).

As to `O=C1CCC/C=C\C[C@H]2C=C(Cl)C(=O)/C2=C/C[C@H](CCCCC(F)(F)F)OC(=O)CCC/C=C\C[C@H]2C=C(Cl)C(=O)/C2=C/C[C@H](CCCCC(F)(F)F)O1`, the growth is -4.7% [7.5 µM] (active).

In the case of `COc1cc(-c2cc3ncccc3c3nc(N)c4cccnc4c23)cc(OC)c1OC`, the growth was 26.9% (inactive).

As to `COC(=O)[C@]12CC[C@@H](C)[C@H](C)[C@@H]1C1=CC[C@@H]3[C@@]4(C)C[C@@H](OC(C)=O)[C@H](O)[C@@](C)(CO)[C@@H]4[C@H](O)C[C@@]3(C)[C@]1(C)CC2`, the growth was -60.9% (active).

`Cc1ccc(N(CC(=O)Nc2ccc(S(=O)(=O)NC3CCN(C)CC3)cc2)S(=O)(=O)c2ccc(Cl)cc2)cc1`: the growth is 96.2% (inactive).

On to `N#CC1=C(N)Oc2ccc3ccccc3c2C1c1ccccc1` (centres undefined), for which the growth is 49.8% (inactive).

As for `COc1ccc(C(=O)/C=C/c2cc(-c3cc(OC)c(OC)c(OC)c3)n[nH]2)cc1OC`, the growth was -4.15% (active).

Consider `Cn1c(/C(C#N)=C/c2ccc3ccccc3c2)cc2ccccc21`, for which the growth was 30.3% (inactive).

With `CCN(CC)c1ccc(/C=C/c2cc(C)c3ccccc3n2)cc1`, the growth is 75.1% (inactive).
